Source: PubChem BioAssay (several laboratories)
Cav32 inh: Cav3.2 calcium influx blockers – cell-based, Fluo-4 calcium fluorescence, FDSS, MLSMR library, primary screen | B-score at 10 µM | AID 449739, 2010 | 100,000 compounds, 4% hits | Cav3.2-expressing cells; active compounds read low | Voltage-dependent T-type calcium channel subunit alpha-1H (Homo sapiens), O95180;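 active = single-dose well whose peak fluorescence ratio is a statistical outlier from its plate by either plate-standardised score or position-corrected B-score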
CYP2C9 act: human CYP2C9 activators, primary screen, biochemical, luminescence | 96,000 compounds, 1.4% hits | Cytochrome P450 2C9 (Homo sapiens), P11712 | AID 1024, 2008 | recombinant CYP2C9, luciferin-H conversion; active compounds read high; factor 1 = untreated enzyme, 0 = blocked | activation factor at 5 µM;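 active = activation factor of 2 or more for CYP2C9 at a 5 µM dose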;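 also: 0 = sulfaphenazole-blocked wells and 1 = vehicle-only wells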
Target sequence (P11712 whole entry, looked up): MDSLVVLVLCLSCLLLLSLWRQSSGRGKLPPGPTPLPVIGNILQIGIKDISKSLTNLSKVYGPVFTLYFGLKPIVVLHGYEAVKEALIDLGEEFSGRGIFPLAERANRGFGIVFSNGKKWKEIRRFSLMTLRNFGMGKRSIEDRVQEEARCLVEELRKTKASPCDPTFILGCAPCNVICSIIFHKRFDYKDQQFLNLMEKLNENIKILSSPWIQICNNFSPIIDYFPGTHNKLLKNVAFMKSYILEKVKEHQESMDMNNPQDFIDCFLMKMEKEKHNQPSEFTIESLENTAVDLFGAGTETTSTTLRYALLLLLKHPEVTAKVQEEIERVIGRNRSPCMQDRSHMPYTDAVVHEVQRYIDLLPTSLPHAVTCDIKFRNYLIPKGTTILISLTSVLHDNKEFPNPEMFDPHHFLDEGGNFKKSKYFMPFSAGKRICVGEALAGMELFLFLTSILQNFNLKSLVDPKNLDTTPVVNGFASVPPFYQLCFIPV
CYP2C9 inh: blockers of cytochrome P450 2C9 activity – biochemical, luminescence, ADME assay, primary screen | inhibition, % at 5 µM | AID 777, 2007 | 96,000 compounds, 20% hits | CYP2C9 Supersomes, luciferin-H conversion;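 active = blocking of liver enzyme CYP2C9 beyond about 50% at 5 µM, limit read from the data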
CYP2C19 activ: human CYP2C19 activators, primary screen, biochemical, luminescence; activation factor at 5 µM; recombinant CYP2C19, luciferin-H EGE luminescence; active compounds read high; 0 = fully inhibited enzyme, 1 = untreated enzyme; Cytochrome P450 2C19 (Homo sapiens), P33261; 96,000 tested, under 10 active;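 active = activation factor of at least 2 at 5 µM in the primary screen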;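 also: 0 = wells with 2.5 mM tranylcypromine and 1 = vehicle-only wells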
CYP2C19 inh: blockers of cytochrome P450 2C19 activity – biochemical, luminescence, ADME assay, primary screen. inhibition, % at 5 µM. CYP2C19 Supersomes, luciferin-H EGE luminescence, 30 min. 96,000 compounds, 21% hits. P33261;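 active = CYP2C19 inhibition above a set limit at 5 µM in the primary screen, cut at about 50% in these data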;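 also: plate controls were negative control wells for no effect and 2.5 mM tranylcypromine positive control for full effect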
Active calls of the source: *; / = no result shown. Most compounds without a hit are left out; they make up all but 27% or so of the library.

SMILES	Cav32 inh	CYP2C9 act	CYP2C9 inh	CYP2C19 activ	CYP2C19 inh
CC(C)(C)c1ccc(S(=O)(=O)N2CCN(CCC#N)CC2)cc1	-0.061	1.4	-38	0.5	50*
COc1ccc(NC(=O)CSc2nnc(CCC(=O)Nc3ccc(C)c(Cl)c3)n2C)cc1	0.22	0.3	66*	0.9	12
CCCCCCCC(=O)N/N=C/c1cccnc1	0.41	0.7	27	0.6	39
O=[N+]([O-])c1cc(S(=O)(=O)C(F)(F)F)ccc1Sc1nc2ccccc2[nH]1	-4.5*	0.2	76*	0.1	90*
CCC(C)NCCCCOc1ccc(C)cc1[N+](=O)[O-] (centres undefined)	0.61	1	2	1.1	-8
COCCNC(=O)c1onc(CSc2ccc(F)c(F)c2)c1C(=O)NCCOC	1.2	/	/	/	/
CCOc1ccc(NC2c3ccccc3C(=O)N2Cc2ccco2)cc1 (centres undefined)	-4.7*	0.3	74*	0.8	23
Cc1ccc(C(=O)COC(=O)CCC(=O)NC2CCCCC2)cc1C	-3.5	0.8	19	0.9	13
CC(=O)Nc1ccc2c(c1)ncn2C1CCCCC1	0.66	/	/	/	/
Cn1nnc(NC(=O)COc2ccc(C3CCCCC3)cc2)n1	-1.3	0.5	53*	0.6	39
CC(C)=CCC(C)(C)C1OCCN1C(=O)Nc1ccccc1 (centres undefined)	-3.3	0.2	80*	0	100*
O=C(NCCCN1CCN(c2ccccc2F)CC1)C1CCC(=O)N1C1CCCC1 (centres undefined)	0.89	/	/	/	/
COCCn1c(SCC(N)=O)nc2c(c1=O)SC(C)C2 (centres undefined)	-0.05	/	/	/	/
CCN(CC)S(=O)(=O)c1cccc(NC(=O)C2SC(=Nc3ccc(C)cc3C)C(C(=O)NCC3CCCO3)=C2N)c1 (centres undefined)	-1.5	0.1	93*	0.4	62*
CC(C)c1ccc(OC(=O)NCCO)cc1	0.4	1.1	-10	0.5	49
COc1ccc(C(CC(=O)NCCCN2CCOCC2)NS(=O)(=O)c2ccc(C)cc2)cc1 (centres undefined)	/	1.1	-12	1.1	-11
Cc1ccc(Nc2nc(N)nc(CN3CCN(c4ccccc4)CC3)n2)cc1Cl	-1	0.4	60*	0.8	20
COc1ccc(S(=O)(=O)N2CCC(C(=O)N3CCCC3)CC2)cc1Cl	0.031	0.8	22	0.1	89*
CCN1C=C(C(=O)OC)C(c2cccc(C)c2)C(C(=O)OC)=C1	-0.8	0.3	74*	0.3	70*
O=C1Nc2cc(Cl)cnc2N2CCCC12 (centres undefined)	-0.54	0.2	83*	0.5	46
Cc1ccc(CC(=O)Nc2nc3c(s2)CCCC3)cc1	-5.2*	0.1	87*	0.6	42
CC(=O)C(Cc1cnc(Cl)s1)(Cc1cnc(Cl)s1)C(C)=O	0.36	0.9	11	0.3	69*
CCN(CC)S(=O)(=O)c1cc(C(=O)NC2=NCCS2)ccc1Cl	-1.2	0.7	28	0.8	19
Cc1nc2nc(C)c(CCC(=O)Nc3ccc4c(c3)OCO4)c(C)n2n1	0.13	1	4	1.1	-6
Cc1ccc2oc(=O)c3cnn(CC(=O)N4CCc5ccccc5C4)c3c2c1	-0.051	0.8	24	1.1	-9
SMILES	Cav32 inh	CYP2C9 act	CYP2C9 inh	CYP2C19 activ	CYP2C19 inh
Cn1c(=O)oc2cc(C(=O)c3ccccc3)ccc21	/	1.1	-13	0.8	20
O=C(Nc1cnc2sccn2c1=O)c1ccc(Cl)cc1Cl	-0.042	1.6	-58	0.9	7
O=C(c1cccc(C(F)(F)F)c1)N1CCOC12CCN(c1ncc(C(F)(F)F)cc1Cl)CC2	-2.1	0.8	20	0.9	9
CCN1CCN(c2ncc(C(=O)Nc3cc(Cl)ccc3OC)c3ccccc23)CC1	/	1.7	-66	0.8	15
COc1ccc(OC)c(Nc2nc(N)nc(CSc3nnc(-c4ccncc4)o3)n2)c1	/	0.5	46	1	1
C=CCOc1c2ccc(C(=O)NCc3ccc(C)cc3)cc2nn1C	2	1.1	-5	0.9	13
COc1ccccc1CN1CCN(S(=O)(=O)c2ccccc2)CC1	-0.77	0.4	63*	0.4	62*
O=S(Cc1ccc(Br)cc1)Cc1nnc(SCc2c(Cl)cccc2Cl)n1-c1ccccc1 (centres undefined)	/	0.2	80*	0.1	88*
Cc1cc2oc(=O)cc(Cn3ccnc3)c2cc1C	0.88	0.4	57*	0	100*
CC(=O)c1ccc(NC(=O)c2ccc3nc(-c4ccco4)c(-c4ccco4)nc3c2)cc1	-0.17	0.7	27	0.9	6
CC(C)NC(=O)c1onc(CSc2cccc(F)c2)c1C(=O)O	0.89	0.7	35	1	-1
CCOc1c(OC(C)=O)ccc(/C=C2\N=C(SCC)SC2=O)c1[N+](=O)[O-]	0.15	0.8	20	1	4
Cc1nn(Cc2cccc(C(=O)N3N=C(C(F)F)CC3(O)C(F)F)c2)c(C)c1[N+](=O)[O-] (centres undefined)	-2.2	0.1	85*	0.2	78*
COC(=O)c1ccc(CSc2nnc(CNC(=O)c3cccs3)o2)o1	-0.018	0.7	29	0.6	38
Cc1ccc(C(=O)CC(C(=O)O)n2cccn2)cc1 (centres undefined)	-0.28	1	5	0.9	13
CC(=O)Nc1ccc(NC(=O)CN(c2cccc(C)c2)S(C)(=O)=O)cc1	0.31	0.8	19	0.5	52*
O=[N+]([O-])c1ccc(Sc2nnnn2-c2ccccc2)c(Cl)c1	-2	0.3	68*	0	98*
CCn1c(SCc2c(F)cccc2Cl)nnc1-c1ccco1	-1.8	1.1	-12	0.4	61*
COC(=O)CCC(=O)c1oc2ccccc2c1N	0.93	0.7	35	0.2	84*
CC12CCC(C(=O)Nc3ccccc3Br)(C/C1=N\O)C2(C)C (centres undefined)	1.1	1.2	-18	1	3
COC(=O)C1CCN(C(=O)c2c(-c3ccccc3Cl)noc2C)CC1	0.32	0.9	15	0.5	54*
CCC(C(=O)NC1CCCC1)N(C(=O)Cn1nnc(-c2ccc(OC)c(OC)c2)n1)C1CCCCC1 (centres undefined)	-0.18	0.5	52*	0.3	72*
